Among the data in PubChem BioAssay are inhibition values, retold here.

Each structure is given as a SMILES string. The list shows a part of the results. Activity calls are given as the source filed them.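 The calls were made as follows, unless noted: active = mean inhibition across four replicates of at least 40 percent at the single tested concentration; inactive = the rest.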

A short description of experiment [1]: inhibitors of PAF-induced NFkB signaling in CF airway cells, dose response, cell-based, uHTS hits, panel, cytotoxicity readout (AID 624344). The conditions noted are these: CF bronchial epithelial cells, PAF-induced NFkB reporter inhibition, with PAF, run 1; at 79 µM (top of the series) unless noted.
Test in experiment [2]: as above
The conditions noted are these: CF bronchial epithelial cells, PAF-induced NFkB reporter inhibition, with PAF, run 2; at 79 µM (top of the series) unless noted.

The subject of another experiment is Cytotoxicity. The description is as above. The conditions noted are these: CF bronchial epithelial cells; run 1, at 19.8 µM (top of the series).
A short description of experiment [3]: HIF-2a reporter inhibitor retest, confirmation, luminescence, 786-0 RCC cells (AID 651580). The conditions noted are these: HIF-2a luciferase reporter luminescence, overnight, at 18.8 µM, stronger effect = higher value. A general note: In a reporter assay the amount or activity of a reporter protein is the signal.
The nature of experiment [4]: HIF-1a luciferase reporter signal reduction – MiaPaCa-2 cells, single concentration, counter-screen for HIF-2a inhibitor project, confirmation (AID 651589;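 active = mean inhibition of the reporter signal across four replicates at the single tested dose of 50% or more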). The conditions noted are these: MiaPaCa-2 HIF-1a luciferase reporter, desferoxamine, overnight; at 18.8 µM; stronger effect = higher value.

As usually defined, the inhibition is the change of the read-out against control, counted positive when it falls. With `CC(C)C[C@@H](CN1CCCC1CN1C(=S)NC[C@@H]1Cc1ccc(O)cc1)N1C[C@H](Cc2ccc(O)cc2)N(CCc2ccccc2)C1=S` (stereo partly specified), the figures for the inhibition in experiment [1] and in experiment [2] were 112% and 101%, respectively.
In the same order, the values of `CN(C)c1ccc(-c2nn3c(-c4ccccc4Cl)nnc3s2)cc1` are 102% and 65.9%.
The like results for `Cc1cccc(N2CCN(C(=O)CCn3c(=S)[nH]c4cc5c(cc4c3=O)OCO5)CC2C)c1` (stereo unspecified) were, in that order, 109% and 93.9%.
The like results for `O=C(NCc1nc(-c2ccc(C(F)(F)F)cc2)no1)Nc1cc(Cl)cc(Cl)c1` were, in that order, 97.9% and 114%.
Take `CCN1CCN(Cc2ccc(NC(=O)c3ccc(C)c(NC(=O)N4CCNC4=O)c3)cc2C(F)(F)F)CC1`: the inhibition is 103% in experiment [1] and 119% in experiment [2].
Consider `C=CC[C@@H](CC(=O)N(CCO)Cc1ccccc1)C(=O)NC[C@H](OC(=O)[C@@H](CC=C)Cc1ccc(F)cc1)c1ccccc1`, for which the figures for the inhibition in experiment [1] and in experiment [2] were 110% and 102%, respectively.
As to `C=C1C(=O)[C@]23C[C@H]1CC[C@H]2[C@]1(C)[C@@H](O)CC[C@@](C)(C(=O)O)[C@H]1C[C@@H]3O`, the inhibition in experiment [1] amounted to 98.4%; in experiment [2], 103%.
For the compound `COc1ccc(N=Cc2cc3c(cc2O)OC(N)=C(C#N)C3c2ccccc2)cc1` (stereo unspecified), the inhibition stood at 76.8% in experiment [1] and 47.7% in experiment [2].
Regarding `CCOC(=O)Oc1c(OC)cc(C(=O)O[C@@H]2C[C@@H]3CN4CCc5c([nH]c6cc(OC)ccc56)[C@H]4C[C@@H]3[C@H](C(=O)OC)[C@H]2OC)cc1OC`, the inhibition in experiment [1] was 54.6%; in experiment [2], 42.4%.
For the compound `COc1cc(-c2cnc3c(NC=O)cc(-c4ccc(C)cc4)cn23)cc(OC)c1OC`, the inhibition was found to be 70.3% in experiment [1] and 70.5% in experiment [2].
With `O=Nc1c(O)n(Cc2c(Cl)cccc2Cl)c2ccccc12`, the figures for the inhibition in experiment [1] and in experiment [2] were 103% and 115%, respectively.
The like results for `C[C@H](CO)N1C[C@H](C)[C@@H](CN(C)C(=O)Nc2ccc3c(c2)OCO3)Oc2c(NC(=O)Nc3ccc(C(F)(F)F)cc3)cccc2C1=O` were, in that order, 113% and 105%.
Consider `O=C(Nc1ccc(N2CCN(C(=O)c3ccccc3F)CC2)cc1)c1cncc(Br)c1`, for which the inhibition turned out to be 112% in experiment [1] and 99.6% in experiment [2].
Take `Cc1cc(C)cc(NS(=O)(=O)c2ccc(-c3cnc(C4CC4)o3)cc2)c1`: the inhibition in experiment [1] came to 110%; in experiment [2], 106%.
`CCOC(=O)COc1ccc2ccccc2c1/C=C/[N+](=O)[O-]`: the inhibition in experiment [1] was determined as 100%; in experiment [2], 97.5%.
In the same order, the values of `C=C1C(=O)OC2CC1C(O)CC(C)=CCCC(C)=CC(O)CC2C` (stereo unspecified) are 103% and 110%.
The like results for `Cc1ccc(CCC(=O)Nc2ncc(Cc3cccc(Cl)c3Cl)s2)o1` were, in that order, 101% and 112%.
The like results for `COc1cc2c(c(OC)c1OC)-c1ccc(NCc3ccccc3)c(=O)cc1C(NC(C)=O)CC2` (stereo unspecified) were, in that order, 94.4% and 112%.
With `NS(=O)(=O)c1ccc(CCNc2nn3c(-c4cccc(OC(F)(F)F)c4)cnc3s2)cc1`, the inhibition was 98.6% in experiment [1] and 102% in experiment [2].
The like results for `Nc1nc(N)nc(-c2cc([N+](=O)[O-])ccc2O)n1` were, in that order, 76.3% and 66.7%.
In the same order, the values of `C=CC[C@]12CC=CC(=O)[C@@]1(O)O[C@H](c1ccc(OC)c(OC)c1)[C@H]2C` are 110% and 87.5%.
As for `COc1ccc([C@]2(C(C)C)ON(c3ccccc3C(F)(F)F)C2=O)cc1`, the inhibition came to 103% in experiment [1] and 91.5% in experiment [2].
In the same order, the values of `Cc1ccccc1C(=O)N1CCN(c2ccc(NC(=O)c3cccc(OC(C)C)c3)cc2)CC1` are 89.1% and 86.4%.
For the compound `Nc1ncc([N+](=O)[O-])c(N2CCCCCC2)n1`, the inhibition in experiment [1] stood at 115%; in experiment [2], 104%.
As to `Cn1cccc1C(=O)NC(=O)COC(=O)c1ccc(S(C)(=O)=O)c([N+](=O)[O-])c1`, the inhibition in experiment [1] is 92.6%; in experiment [2] it was 98.1%.
The like results for `Cn1c(N2CCN(C(c3ccccc3)c3ccccc3)CC2)nc2c1c(=O)[nH]c(=O)n2C` were, in that order, 108% and 104%.
In the same order, the values of `Oc1ccc(Br)cc1-c1nc2cnccn2c1NC1CCCC1` are 101% and 97.8%.
The like results for `Cc1ccc(-c2cc(C(=O)N(C)Cc3cnn(C)c3C)c3cc(Br)ccc3n2)cc1` were, in that order, 109% and 102%.
As to `O=C(NNc1ccccc1Br)C(O)(c1cccc(C(F)(F)F)c1)c1cccc(C(F)(F)F)c1`, the inhibition in experiment [1] was found to be 103%; in experiment [2], 104%.
In the same order, the values of `CC1(C)CC(=O)C=C(NC2=CC3OC(c4ccccc4)OCC3OC2=O)C1` (stereo unspecified) are 103% and 114%.
`NC(=O)c1sc2nc3c(c(-c4ccco4)c2c1N)CCCC3`: the inhibition in experiment [1] was determined as 114%; in experiment [2], 101%.
The like results for `CCCc1nc(Cl)c(C#N)c2c1CCCC2` were, in that order, 97.8% and 98.1%.
The like results for `C#CCN(C[C@@H]1[C@@H](OC(=O)NCc2ccco2)[C@@H](OC(=O)NCc2ccco2)Cn2c(=O)ccc(=O)n21)S(=O)(=O)c1ccc(C)cc1` were, in that order, 98.7% and 111%.
With `CCC(CO)Oc1cc(NCc2ccc(Cl)cc2Cl)c2ncn(C(C)C)c2c1` (stereo unspecified), the inhibition was found to be 105% in experiment [1] and 109% in experiment [2].
For `COc1ccc(-c2cc(=O)oc3c(C)c(O)ccc23)cc1`, the values for the inhibition in experiment [1] and in experiment [2] were 94.8% and 101%, respectively.
The like results for `C=CCSc1nc2ccccc2n1C(=O)/C=C/c1ccc(OC)c(OC)c1` were, in that order, 115% and 102%.
In the same order, the values of `COC(=O)c1c(C)n(-c2ccc(OC)cc2)c2ccc(O)cc12` are 103% and 94.9%.
In the same order, the values of `Cc1ccnc(NC(=O)CSc2cc(=O)n(C)c3ccccc23)c1` are 103% and 110%.
For the compound `Cc1cc(C)c(O)c(CN(C)Cc2cc(Cl)cc(Cl)c2O)c1`, the inhibition in the experiment with Cytotoxicity was determined as 12%.
Consider `COC(=O)CCNc1ccc2c(c1)OCCO2`, for which the inhibition in experiment [3] was 50.7% (active); in experiment [4], 56.6% (active).
In the same order, the values of `CC(C)(C)c1cc(C(=O)N/N=C/c2ccc([N+](=O)[O-])s2)n[nH]1` are 74.6% (active) and 98.4% (active).
